This is an account of results in PubChem BioAssay (NCATS).

Records with an inconclusive call do not appear. The source made the active and inactive calls. The call rests on the fitted dose curve; in most records, active means well fitted curve in the direction sought with a large enough effect; inconclusive means small, poorly fitted or top-dose-only effect, or another doubt; inactive means no such curve, though single readings can be large; an effect the other way counts as inactive or inconclusive.

For experiment [1], the target named is Phospholipid hydroperoxide glutathione peroxidase GPX4 (Homo sapiens) (UniProt P36969). The experiment is described as follows: Primary qHTS Assay for Inhibitors of Recombinant Selenoprotein Glutathione Peroxidase 4 (GPX4) (AID 1845192). Further: nearly all actives have a fitted effect of over 65% in size. An outline of the steps: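 GR-coupled readout: 100 nM GR, 1 mM GSH, 0.5 mM NADPH; NADPH fluorescence (ex 340/em 450 nm) read at t=0 and after 15 min RT. GPX4 200 nM, preincubated 30 min with compound; substrate 0.5 mM CHP.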
A general note: qHTS replaces the single test concentration by a dilution series.

Experiment [2] is described as follows: Quantitative High-Throughput drug screen in 47 multiple myeloma cell lines against the NCATS MIPE library collection: FR4_PLB cell viability assay (AID 1918924; further: nearly all actives have a fitted effect of over 35% in size; further: potency means the concentration at half of the fitted maximal effect). An outline of the steps:
(§1)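 Viability readout: CellTiter-Glo luminescence following 5 min room-temperature incubation with reagent. Prior exposure: 48 h, 37C, humidified 5% CO2, 500 cells per well.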

A short description of experiment [3]: Quantitative High-Throughput drug screen in 47 multiple myeloma cell lines against the NCATS MIPE library collection: AMO1_DSMZ cell viability assay (AID 1918927; further: nearly all actives have a fitted effect of over 30% in size; further: potency means the concentration at half of the fitted maximal effect). In a few lines: (§2)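 qHTS of the MIPE 4.0 collection: 500 myeloma cells/well, 48 h drug exposure at 37C in 5% CO2, then CellTiter-Glo for 5 min at room temperature before luminescence reading.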
Experiment [4] in a line: Quantitative High-Throughput drug screen in 47 multiple myeloma cell lines against the NCATS MIPE library collection: ARD_JJKsccE7 cell viability assay (AID 1918929; further: potency means the concentration at half of the fitted maximal effect). In a few lines:
as §2

A short description of experiment [5]: Quantitative High-Throughput drug screen in 47 multiple myeloma cell lines against the NCATS MIPE library collection: KMM1_JCRB cell viability assay (AID 1918960). Further: nearly all actives have a fitted effect of over 30% in size. Further: potency means the concentration at half of the fitted maximal effect. An outline of the steps:
(§3)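 ATP readout (CellTiter-Glo), 48 h drug incubation, 37 °C/5% CO2, 500 cells per well; normalisation to DMSO (100%) and media-only (0%) controls.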

Experiment [6] is described as follows: Quantitative High-Throughput drug screen in 47 multiple myeloma cell lines against the NCATS MIPE library collection: Delta47_JCRB cell viability assay (AID 1918925; further: nearly all actives have a fitted effect of over 45% in size; further: potency means the concentration at half of the fitted maximal effect). An outline of the steps: as §2
Experiment [7] can be described thus: Quantitative High-Throughput drug screen in 47 multiple myeloma cell lines against the NCATS MIPE library collection: EJM_DSMZ cell viability assay (AID 1918926; further: nearly all actives have a fitted effect of over 30% in size; further: potency means the concentration at half of the fitted maximal effect). An outline of the steps: as §2
The nature of experiment [8]: Quantitative High-Throughput drug screen in 47 multiple myeloma cell lines against the NCATS MIPE library collection: ARP1_JJKsccF8 cell viability assay (AID 1918928; further: nearly all actives have a fitted effect of over 40% in size; further: potency means the concentration at half of the fitted maximal effect). In a few lines:
as §3

A short description of experiment [9]: Quantitative High-Throughput drug screen in 47 multiple myeloma cell lines against the NCATS MIPE library collection: Karpas620_DSMZ cell viability assay (AID 1918959). Further: nearly all actives have a fitted effect of over 30% in size. Further: potency means the concentration at half of the fitted maximal effect. In a few lines: as §1

Chain of Phospholipid hydroperoxide glutathione peroxidase GPX4 (Homo sapiens) (P36969 whole entry, looked up): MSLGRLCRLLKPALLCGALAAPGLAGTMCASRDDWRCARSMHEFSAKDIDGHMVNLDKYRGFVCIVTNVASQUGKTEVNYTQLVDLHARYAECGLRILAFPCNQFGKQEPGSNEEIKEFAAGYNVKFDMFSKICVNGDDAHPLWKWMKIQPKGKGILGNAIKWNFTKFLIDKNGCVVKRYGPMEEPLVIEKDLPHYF

Turning to `Cc1ccc(-n2[nH]c(C)c(N=Nc3cccc(-c4cccc(C(=O)O)c4)c3O)c2=O)cc1C`, the Potency result in experiment [1], in experiment [3], in [4] and in experiment [5] was “inactive” in each case. The Potency in experiment [2] was 20900 nM (active).

As for `C=C1C(=O)O[C@H]2[C@@H]1CCC(C)=CCC[C@@]1(C)O[C@@H]21`, the Potency is 4690 nM (active) in [2]; 2350 nM (active) in [6]; 5260 nM (active) in [7]; 3320 nM (active) in experiment [3]; 4690 nM (active) in experiment [8]; 2960 nM (active) in [4].

Take `O=C(O)CCCCCC(=O)NN=C1CCCC1`: the Potency entry in [1], in [2], in experiment [7], in experiment [3], in [8] and in experiment [4] was “inactive” each time. For the same molecule, the Potency entry in experiment [9] is “inactive”.

As to `COc1cc(C(=O)NC2CCN(C)CC2)ccc1Nc1ncc2c(n1)N(C1CCCC1)CCC(=O)N2C(C)C`, the Potency result in experiment [1] was “inactive”. The Potency is 14800 nM (active) in experiment [6]; 16600 nM (active) in experiment [7]; 9350 nM (active) in [3]; 29600 nM (active) in [8]; 18700 nM (active) in experiment [4]; 23500 nM (active) in experiment [9].

In the case of `CC(=O)OCC(=O)[C@@]1(O)CC[C@H]2[C@@H]3CCC4=CC(=O)CC[C@]4(C)[C@@H]3C(=O)C[C@@]21C`, the Potency entry in experiment [2], in experiment [6], in experiment [7], in experiment [3], in [8] and in experiment [9] was “inactive” in each case. In [5], the Potency result was “inactive”.

For the molecule `OCCN1C[C@H](O)[C@@H](O)[C@H](O)[C@@H]1CO`, the Potency entry in experiment [2], in [6], in [7], in experiment [3], in experiment [4] and in experiment [9] was “inactive” each time.

`CC(C)N1[N]C(=C2C=c3cc(O)ccc3=N2)c2c(N)ncnc21`: the Potency in experiment [2] was 296 nM (active); in experiment [6] it was 264 nM (active); in experiment [7], 3720 nM (active); in [3], 662 nM (active); in [8], 83.3 nM (active); in [9] it was 5900 nM (active). The Potency in experiment [5] is 296 nM (active).

As to `O=C(O)C[C@H](O)C[C@H](O)C=Cc1c(C2CC2)nc2ccccc2c1-c1ccc(F)cc1`, the Potency in experiment [2] is 10500 nM (active); in [6] it was 8330 nM (active); in [3] it was 9350 nM (active); in experiment [4], 4180 nM (active); in experiment [5], 5900 nM (active). For the same molecule, in experiment [7], the Potency entry was “inactive”.

For the molecule `CC[C@@]1([C@@H]2O[C@@H]([C@H]3O[C@@](O)(CO)[C@H](C)C[C@H]3C)C[C@H]2C)CC[C@H]([C@]2(C)CC[C@]3(C[C@H](O)[C@@H](C)[C@@H]([C@@H](C)[C@@H](OC)[C@H](C)C(=O)O)O3)O2)O1`, the Potency in [2] was 812 nM (active); in [6], 457 nM (active); in experiment [7], 2040 nM (active); in experiment [3], 57.5 nM (active); in experiment [4], 911 nM (active).

As to `C=C1C(=CC=C2CCC[C@]3(C)[C@@H]([C@H](C)CCCC(C)(C)O)CC[C@@H]23)C[C@@H](O)C[C@@H]1O`, the Potency in experiment [2] was 14800 nM (active); in experiment [6], 9350 nM (active); in experiment [7], 2350 nM (active); in experiment [3], 935 nM (active); in [4], 4180 nM (active); in experiment [5], 4690 nM (active).

For the molecule `CC[C@H](CC[C@@H](C)[C@H]1CC[C@H]2[C@@H]3CC=C4C[C@@H](O)CC[C@]4(C)[C@@H]3CC[C@]12C)C(C)C`, the Potency result in experiment [2], in [6], in experiment [7], in [3], in experiment [4] and in experiment [9] was “inactive” in each case. Besides, the Potency entry in [5] is “inactive”.

For `COc1cc([C@@H]2c3cc4c(cc3[C@@H](O[C@@H]3O[C@@H]5CO[C@@H](c6cccs6)O[C@@H]5[C@H](O)[C@@H]3O)[C@H]3COC(=O)[C@H]23)OCO4)cc(OC)c1O`, the Potency in experiment [2] was 16600 nM (active); in [6], 935 nM (active); in [7], 2350 nM (active); in [3], 590 nM (active); in [8], 209 nM (active); in experiment [9] it was 2960 nM (active). In experiment [5], the Potency is 743 nM (active).

On to `CCNC(=O)Nc1ccc(-c2nc3c(c(N4CCOC[C@H]4C)n2)CCN(C2COC2)C3)cc1`, for which the Potency in experiment [2] is 935 nM (active); in experiment [6] it was 743 nM (active); in experiment [7], 7430 nM (active); in experiment [3], 1320 nM (active); in experiment [8], 743 nM (active); in [9], 16600 nM (active). For the same molecule, the Potency in experiment [5] was 332 nM (active).

With `O=c1c(O)c(-c2ccc(O)c(O)c2)oc2cc(O)ccc12`, the Potency was 20900 nM (active) in [2]; 11800 nM (active) in experiment [6]; 20900 nM (active) in experiment [7]; 10500 nM (active) in [3]; 20900 nM (active) in [8]; 5900 nM (active) in experiment [5].

As to `CNC(=O)c1ccc(Nc2cc(Nc3ccccc3S(=O)(=O)C(C)C)c3cc[nH]c3n2)nc1`, the Potency in experiment [2] is 4690 nM (active); in [6], 662 nM (active); in [7], 6620 nM (active); in experiment [3] it was 2090 nM (active); in [4], 1870 nM (active); in experiment [9], 1320 nM (active). The Potency in experiment [5] is 1480 nM (active).

In the case of `COc1ccc2c(c1OC)C(=O)OC2[C@H]1c2c(cc3c(c2OC)OCO3)CCN1C` (stereo not given in full), the Potency is 52.6 nM (active) in experiment [2]; 187 nM (active) in [6]; 2090 nM (active) in experiment [7]; 74.3 nM (active) in experiment [3]; 52.6 nM (active) in experiment [8]; 26.4 nM (active) in experiment [9]. For the same molecule, the Potency in [5] is 148 nM (active).

Turning to `COc1cc2c(Nc3ccc(Cl)c(Cl)c3F)ncnc2cc1OCC1C[C@@H]2CN(C)C[C@H]2C1`, the Potency was 14800 nM (active) in [2]; 2350 nM (active) in [6]; 2960 nM (active) in experiment [7]; 8330 nM (active) in experiment [3]; 4180 nM (active) in [9]; 18700 nM (active) in experiment [5].

In the case of `O=C1NC(=O)[C@@H](c2cn3c4c(cccc24)CCC3)[C@H]1c1c[nH]c2ccccc12`, the Potency is 74.3 nM (active) in [2]; 235 nM (active) in experiment [6]; 20900 nM (active) in experiment [7]; 46.9 nM (active) in experiment [3]; 66.2 nM (active) in experiment [4]; 74.3 nM (active) in experiment [9]. Also, the Potency in [5] was 105 nM (active).

Consider `CC(C)(C)[N+]([O-])=Cc1ccc(S(=O)(=O)O)cc1S(=O)(=O)O`, for which the Potency result in [2], in experiment [6], in experiment [7], in [3], in experiment [9] and in experiment [5] was “inactive” in each case.

For `CCC(C=C[C@@H]1OC(=O)C=C[C@H]1C)=C[C@H](C)CC=CC(C)=C[C@@H](C)C(=O)[C@@H](C)[C@H](O)[C@@H](C)CC(C)=CC(=O)O`, the Potency in [2] was 31.1 nM (active); in experiment [6], 22 nM (active); in experiment [7], 27.7 nM (active); in [3], 34.9 nM (active); in experiment [8] it was 27.7 nM (active); in experiment [9], 12.4 nM (active). Further, in experiment [5], the Potency is 22 nM (active).

Consider `CC(C)OC(=O)[C@H](C)N[P@](=O)(OC[C@H]1O[C@@H](n2ccc(=O)[nH]c2=O)[C@](C)(F)[C@H]1O)Oc1ccccc1`, for which the Potency result in experiment [2], in experiment [6], in experiment [7], in experiment [3], in [9] and in experiment [5] was “inactive” each time.

Turning to `COC1=C2C[C@@H](C)C[C@H](OC)[C@@H](O)[C@@H](C)C=C(C)[C@H](OC(N)=O)[C@@H](OC)C=CC=C(C)C(=O)NC(=CC1=O)C2=O`, the Potency in experiment [2] was 332 nM (active); in experiment [6], 132 nM (active); in [7] it was 372 nM (active); in experiment [8], 118 nM (active).

For `O=C(C=Cc1ccc(CN(CCO)CCc2c[nH]c3ccccc23)cc1)NO`, the Potency in experiment [2] was 74.3 nM (active); in experiment [6], 105 nM (active); in [7], 235 nM (active); in [3] it was 93.5 nM (active); in [4], 93.5 nM (active); in experiment [9], 148 nM (active).

Consider `CC(=O)O[C@]1(C(C)=O)CC[C@H]2[C@@H]3C=C(C)C4=CC(=O)CC[C@]4(C)[C@@H]3CC[C@@]21C`, for which the Potency entry in experiment [2] and in experiment [7] was “inactive” throughout. For the same molecule, the values for the Potency in experiment [6], in experiment [3] and in [9] were 8330 nM (active), 8330 nM (active) and 14800 nM (active), respectively.
